Results from PubChem BioAssay AID1159580 (chemical genetic matrix, 2015).
“And” between values parts separate entries of the source, which are not always exact repeats. Identical values can stand only once. In all, about 5,500 compounds went through this assay and about 2,000 (36%) were called active. Not shown: some 18% with an inconclusive outcome. Rule as the data show it: active = normalized growth mostly below about 0.91 (no sharp cut-off); inconclusive = no clear call, values can overlap the other calls; inactive = mostly above about 0.92. This is one part of the list.

Test: chemical genetic growth profiling, strain panel (AID 1159580);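 also: tested at 20 µM; growth read once vehicle control cultures reached saturation at 30 °C; 1 = growth at the plate median or of vehicle wells; lower values mean less growth of the strain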
Conditions: S. cerevisiae deletion strains, growth OD

Measured: normalized growth

CC1=C2CCC3C(CC[C@]4(C)C(=O)CCC34)[C@@]2(C)CCC1=O (some centres not stated)
inactive: locus YAL013W, strain DEP1, hits give low values 0.961 | locus YAL026C, strain drs2, hits give low values 0.978 | locus YAL030W, strain snc1, hits give low values 0.993 | locus YBL061C, strain skt5, hits give low values 0.997 | locus YBR009C, strain hhf1, hits give low values 0.956 | locus YBR023C, strain chs3, hits give low values 0.977 | locus YBR171W, strain sec66, hits give low values 0.977 | locus YBR229C, strain ROT2, hits give low values 0.981 | locus YBR231C, strain swc5, hits give low values 1.04 | locus YBR279W, strain paf1, hits give low values 0.972 | locus YCL011C, strain gbp2, hits give low values 0.968 | locus YCL016C, strain dcc1, hits give low values 0.947 | locus YCL029C, strain bik1, hits give low values 0.969 | locus YCL061C, strain MRC1, hits give low values 0.967 | locus YCL069W, strain vba3, hits give low values 0.983 | locus YCR088W, strain abp1, hits give low values 1.01 | locus YDL005C, strain med2, hits give low values 0.993 | locus YDL035C, strain GPR1, hits give low values 0.922 | locus YDL040C, strain nat1, hits give low values 0.999 | locus YDL074C, strain BRE1, hits give low values 0.915 | locus YDL101C, strain DUN1, hits give low values 0.986 | locus YDL134C, strain PPH21, hits give low values 0.981 | locus YDL185W, strain tfp1, hits give low values 0.962 | locus YDR001C, strain nth1, hits give low values 0.997 | locus YDR069C, strain doa4, hits give low values 1 | locus YDR101C, strain arx1, hits give low values 0.982 | locus YDR150W, strain NUM1, hits give low values 0.986 | locus YDR159W, strain sac3, hits give low values 0.998 | locus YDR162C, strain NBP2, hits give low values 0.842 | locus YDR297W, strain sur2, hits give low values 0.995 | locus YDR318W, strain mcm21, hits give low values 0.941 | locus YDR334W, strain swr1, hits give low values 1.01 | locus YDR335W, strain msn5, hits give low values 0.961 | locus YDR388W, hits give low values 0.946 | locus YEL003W, strain gim4, hits give low values 0.971 | locus YEL037C, strain rad23, hits give low values 0.985 | locus YEL061C, strain CIN8 (second series), hits give low values 0.992 | locus YEL061C, strain CIN8, hits give low values 0.967 | locus YER015W, strain faa2, hits give low values 0.964 | locus YER016W, strain bim1, hits give low values 0.991 | locus YER110C, hits give low values 0.957 | locus YER111C, strain swi4, hits give low values 0.989 | locus YER155C, strain BEM2 (second series), hits give low values 0.904 | locus YER155C, strain BEM2, hits give low values 0.997 | locus YER167W, strain BCK2, hits give low values 0.931 | locus YFR010W, strain ubp6, hits give low values 1.02 | locus YGL078C, strain dbp3, hits give low values 0.947 | locus YGL086W, strain mad1, hits give low values 0.936 | locus YGL167C, strain pmr1, hits give low values 0.963 | locus YGL173C, strain kem1, hits give low values 1 | locus YGL227W, strain vid30, hits give low values 1.01 | locus YGL240W, strain doc1, hits give low values 0.941 | locus YGL248W, strain PDE1, hits give low values 0.981 | locus YGL253W, strain hxk2, hits give low values 0.979 | locus YGR078C, strain PAC10, hits give low values 0.959 | locus YGR135W, strain pre9, hits give low values 0.902 | locus YGR229C, strain SMI1, hits give low values 0.962 | locus YGR252W, strain gcn5, hits give low values 0.836 | locus YHR013C, strain ard1, hits give low values 0.943 | locus YHR027C, strain rpn1, hits give low values 0.995 | locus YHR030C, strain SLT2, hits give low values 0.975 and 0.95 | locus YHR079C, strain IRE1 (second series), hits give low values 0.986 | locus YHR079C, strain IRE1, hits give low values 0.941 | locus YHR094C, strain hxt1, hits give low values 0.984 | locus YHR129C, strain ARP1, hits give low values 0.991 | locus YHR142W, strain chs7, hits give low values 0.92 | locus YHR200W, strain rpn10, hits give low values 0.955 | locus YIL066C, strain RNR3, hits give low values 0.937 | locus YIL073C, strain SPO22, hits give low values 0.861 | locus YIL125W, strain kgd1, hits give low values 0.971 | locus YIR030C, strain dcg1, hits give low values 0.971 | locus YJL092W, strain hpr5, hits give low values 0.992 | locus YJL095W, strain BCK1 (second series), hits give low values 0.992 | locus YJL095W, strain BCK1, hits give low values 0.889 and 0.943 | locus YJL115W, strain asf1, hits give low values 0.985 | locus YJL129C, strain trk1, hits give low values 0.93 | locus YJL134W, strain LCB3, hits give low values 0.983 | locus YJL154C, strain vps35, hits give low values 0.993 | locus YJL164C, strain tpk1, hits give low values 0.938 | locus YJL166W, strain qcr8, hits give low values 0.963 | locus YJL168C, strain set2, hits give low values 0.978 | locus YJL187C, strain SWE1 (second series), hits give low values 0.985 | locus YJL187C, strain SWE1, hits give low values 0.989 | locus YJR043C, strain POL32, hits give low values 0.99 | locus YJR066W, strain TOR1, hits give low values 0.852
active: locus YAL021C, strain ccr4, hits give low values 0.899 | locus YBR021W, strain FUR4, hits give low values 0.798 | locus YDL192W, strain arf1, hits give low values 0.916 | locus YDR137W, strain rgp1, hits give low values 0.693 | locus YDR195W, strain ref2 1.15 [resistant] | locus YDR392W, strain spt3, hits give low values 0.565 | locus YDR502C, strain sam2, hits give low values 0.895
